Screening results as filed in PubChem BioAssay.
Compounds with a hit are over-represented: about 2.4% of the library has one in this group of screens.
M1 ag = human M1 muscarinic receptor agonism. AID 588814. CHO-K1 hM1, Fluo-8 calcium fluorescence, agonist mode; 0% DMSO, 100% acetylcholine EC100. activation, % at 3 µM. actives 0.33% (n = 360,000);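 active = activation above the run's mean compound activation plus 3 SD, cut at about 16% in these data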;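 note: peak over basal fluorescence ratio within a 140 s kinetic read after compound addition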
Target sequence (P11229 whole entry, looked up): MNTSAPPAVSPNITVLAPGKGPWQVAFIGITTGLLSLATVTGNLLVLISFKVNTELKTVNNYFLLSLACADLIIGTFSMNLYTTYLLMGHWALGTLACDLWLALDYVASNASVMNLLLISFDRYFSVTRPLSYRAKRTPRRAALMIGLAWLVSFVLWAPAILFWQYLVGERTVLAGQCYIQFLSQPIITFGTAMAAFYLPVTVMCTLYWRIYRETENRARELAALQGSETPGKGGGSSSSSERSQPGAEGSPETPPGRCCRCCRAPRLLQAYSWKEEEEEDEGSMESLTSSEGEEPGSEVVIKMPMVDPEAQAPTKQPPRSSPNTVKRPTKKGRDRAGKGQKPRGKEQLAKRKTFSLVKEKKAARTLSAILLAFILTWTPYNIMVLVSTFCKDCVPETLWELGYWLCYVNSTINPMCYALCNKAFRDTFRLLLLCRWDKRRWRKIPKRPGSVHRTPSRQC
M1 PAM = positive allosteric modulators of human M1 muscarinic receptor; P11229; CHO-K1 hM1, Fluo-8 calcium fluorescence, ACh EC20; 0% = ACh EC20, 100% = maximal ACh; activation, % at 3 µM; actives 0.088% (n = 360,000); AID 588819; in the data active = activation above about 19%, passing the limit was not always enough
M1 ag parental = counter-screen for M1 agonists: effect in parental CHO-K1 cells; actives 0.48% (n = 360,000); Fluo-8 calcium fluorescence; scaled to maximal ATP response, vehicle zero; AID 602248; activation, % at 3 µM; in the data active = activation above about 15%;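 note: untransfected CHO-K1 host cells lacking M1 receptor as counterscreen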
CHO-K1 Ca antag = counter-screen for M1 antagonists: effect in parental CHO-K1 cells; ATP-induced calcium, Fluo-8 fluorescence; inhibition, % at 3 µM; actives 0.6% (n = 360,000); AID 602250;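 active = inhibition above a per-plate cutoff, the plate's mean sample inhibition plus 3 SD, cut at about 24% in these data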
CHO-K1 Ca PAM = M1 PAM counterscreen hit in parental CHO-K1 cells; actives 0.02% (n = 360,000); activation, % at 3 µM; ATP EC20, Fluo-8 calcium fluorescence; 0% at ATP EC20, 100% at ATP max; AID 602247;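 active = activation above the run cutoff, the mean activation of all test compounds plus 3 SD, cut at about 40% in these data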;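 note: peak over basal fluorescence ratio in a 140 s read after ATP addition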
M1 antag = antagonists of human M1 muscarinic receptor | CHO-K1 hM1, Fluo-8 calcium fluorescence, ACh EC80 antagonist | actives 1.3% (n = 360,000) | P11229 | inhibition, % at 3 µM;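 active = percent inhibition above its own plate's cutoff, namely the mean of that plate's compound wells plus 3 SD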;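 note: peak over basal fluorescence ratio during 140 s after agonist addition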
Of the large screens only hits and unclear results are named; the others gave an inactive call.

CCc1ccccc1-n1c(SCC(=O)N2CCCC2)nnc1-c1ccccn1	none
CCCn1c2ccccc2c2cnn(CC(=O)NC(C)CC)c(=O)c21 (stereo unspecified)	none
O=C(c1cccc(C(F)(F)F)c1)C1CCCN(Cc2cccn2-c2ncccn2)C1 (stereo unspecified)	none
Cc1ccn2c(=O)c(C(=O)NCCCN3CCCC3=O)c(O)nc2c1	none
O=C(COC(=O)/C=C/c1ccc2c(c1)OCO2)NC1CC1	none
Cc1c(OCc2ccccc2)cccc1OCc1ccccc1	none
C=CCOc1ccccc1CN(CCc1ccccc1)C(=O)c1cccc(S(C)(=O)=O)c1	M1 ag parental 16
Cc1cc2c(cc(C(=O)N3CCC(C(=O)N4CCCC4)CC3)n2Cc2c(F)cccc2Cl)o1	M1 antag 30.5
Cc1cccc(-n2c(C)cc(/C=N/n3cnnc3)c2C)c1	M1 antag 70
CCOc1ccc(-c2c(C(=O)N/N=C/c3ccco3)nnn2-c2nonc2N)cc1	M1 ag 18
O=C(CN1C(=O)NC2(CCCC2)C1=O)Nc1ccccc1N1CCCC1	none
O=C1NC[C@H](c2ccccc2)OC(=O)[C@@H](Cc2ccc(F)cc2)C/C=C\C[C@H]1CC(=O)N(CCO)Cc1ccccc1	M1 antag 34
Clc1ccc(SCCOCCN2CCCCCC2)cc1	M1 antag 42
O=C(CCc1ccccn1)N1CCCC(Nc2ccc(F)cc2)C1 (stereo unspecified)	none
CC(NC(=O)COC(=O)c1ccccc1O)c1ccccc1 (stereo unspecified)	none
CC(=O)c1ccc(NC(=O)Cn2cnc(S(=O)(=O)N3CCc4ccccc43)c2)cc1	CHO-K1 Ca antag 25
O=C(NC(=S)Nc1ccc(CN2CCOCC2)cc1)c1ccc(-c2cccc(Cl)c2)o1	M1 antag 58
COc1cc(Nc2c3c(nc4ccccc24)CCCC3)cc(OC)c1OC	M1 ag parental 17
Cc1ccc(C(=O)OCC(=O)Nc2ccc3c(c2)OCO3)cc1S(=O)(=O)N1CCOCC1	none
Cc1ccc(C)c(N2CCN(C(=O)C3CCCN(S(=O)(=O)c4cnc[nH]4)C3)CC2)c1 (stereo unspecified)	none
O=C(N/N=C/c1ccc(O)c(O)c1)c1ccc(-n2cnnn2)cc1	none
O=C1N(Cc2cccc(Cl)c2)C[C@@H]2C[C@@H](c3ccccn3)N3CCC[C@@]123	none
CCOC(=O)c1ccc(S(=O)(=O)Nc2ccccc2-c2nnn(CC)n2)cc1	M1 antag 46.8
CCOC(=O)CSc1ccc(C(=O)NCCN2CCOCC2)cc1[N+](=O)[O-]	M1 antag 47
COc1ccc(OCC(=O)Nc2ccc(N3CCN(C(=O)c4ccccc4)CC3)c(Cl)c2)cc1	CHO-K1 Ca antag 24.9, M1 antag 36.4
O=C(CCCCCn1c(=S)[nH]c2cc3c(cc2c1=O)OCO3)N1CCN(C2CCCCC2)CC1	M1 antag 37
CCOC(=O)Cc1csc(NC(=O)CSc2ncnc3c2cnn3-c2ccccc2Cl)n1	M1 antag 28
CC(N)c1csc(Nc2ncccn2)n1 (stereo unspecified)	CHO-K1 Ca antag 24.7
COc1ccc2nc(SCC(=O)Nc3ccc(S(=O)(=O)N4CCCC4)cc3)c(C#N)cc2c1	none
COc1ccc(N2CCN(C(=O)c3cc(-c4cc(OC)ccc4OC)nc4ccccc34)CC2)cc1	none
Cc1ccc(C(=O)NC(=S)Nc2ccc(CN3CCOCC3)cc2)cc1	none
COc1ccc([N+](=O)[O-])cc1NC(=O)COC(=O)C1CC1	none
O=C(O)c1nn(-c2ccccc2)nc1-c1nn(-c2ccccc2)nc1C(=O)O	none
NC(=O)c1ccsc1NC(=O)COC(=O)Cc1cccc2ccccc12	CHO-K1 Ca antag 29, M1 antag 40
CCC(=O)Nc1cccc(C2=NOC3(C2)C[C@H](C(N)=O)N(C(=O)c2ccc(Cl)cc2)C3)c1 (stereo partly specified)	none
COc1ccc(C2c3[nH]c4ccccc4c3C[C@H]3C(=O)N(c4ccccc4C(=O)N4CCC(C(=O)O)CC4)C(=O)N23)cc1 (stereo partly specified)	none
CC(=O)c1sc(N/N=C\c2cccc(Br)c2)nc1C	M1 ag parental 16.9
Cc1ccc2c(CN3CCN(S(=O)(=O)c4ccc(Cl)cc4)CC3)cc(=O)oc2c1C	none
CC(C)[C@@H]1CN=C(N)N1C[C@@H]1CCCN1C[C@H](C)N1C[C@@H](Cc2ccccc2)N(CCc2ccc(Cl)c(Cl)c2)C1=N	M1 antag 46
CC(=O)Nc1ccc(/C=N/N2C(C)CCCC2C)cc1 (stereo unspecified)	none
CC(=O)NNC(=O)c1sc(=S)n(C)c1C	M1 ag parental 19.2
O=C(Cc1ccc(OCc2ccccc2)cc1)NCc1ccc2c(c1)OCO2	none
CCCCNC(=O)N1CCN(C/C=C/c2ccccc2)CC1	none
CCN(C(=O)COC(=O)c1ncc(Cl)c(Cl)c1Cl)c1c(N)n(Cc2ccccc2)c(=O)[nH]c1=O	none
CCCCNc1ccc2oc(-c3ccc(OC)cc3)c(-c3ccc(OC)c(F)c3)c2c1	none
CCCCc1nc2cc(C(=O)NCc3ccccn3)ccc2o1	none
COc1cc(OC)cc(C(=O)NCC(=O)NC(C)c2ccccc2)c1 (stereo unspecified)	M1 antag 75
CN(CCOc1ccc(Cl)cc1)Cc1cccc(S(=O)(=O)N(C)C)c1	M1 ag 32
Nc1c2c(nc3ccccc13)N(C1CCCCC1)CC2	none
CCN(C(=O)c1cccs1)c1nnc(-c2ccncc2)s1	none
CN(C(=O)c1ccc(NC(=O)Cc2ccc(NC(=O)C3CCN(C(=O)C4CC4)CC3)cc2)cc1)C1CCCC1	M1 PAM 27.0
O=C(O)[C@H]1CCCC[C@H]1C(=O)Nc1cc([N+](=O)[O-])ccc1F	none
CCOC(=O)C1CCCN(C(=O)CNC(=O)c2nn(-c3ccc(OC)c(Cl)c3)c(=O)c3ccccc23)C1 (stereo unspecified)	M1 ag 18.1
C=C1C(C(=O)Nc2ccc(OC)cc2)C1C(=O)Nc1ccc(OC)cc1 (stereo unspecified)	M1 antag 25
Cc1ccccc1-n1ncc2c1CC(C)(C)CC2NC(=O)CCN1Cc2ccccc2C1=O (stereo unspecified)	none
C/C=C(\C)C(=O)OC1[C@H](OC(C)=O)C2(CO)C(CC1(C)C)C1=CCC3C4(C)CCC(O[C@@H]5O[C@H](C(=O)O)[C@@H](O[C@@H]6O[C@H](CO)[C@@H](O)[C@H](O)[C@H]6O)[C@H](O)[C@H]5O[C@H]5O[C@H](CO)[C@@H](O)[C@H](O)[C@H]5O)[C@](C)(CO)C4CCC3(C)[C@]1(C)C[C@H]2O (stereo partly specified)	M1 ag 93, M1 ag parental 98, CHO-K1 Ca antag 102, M1 antag 104
COc1ccccc1OCc1ccc(C(=O)NCC2CCCO2)cc1 (stereo unspecified)	none
CNC(=O)CN1C(=O)CSc2ncccc21	none
CCN(CC)c1ccc(C(=O)NNC(=O)CCNC(=O)c2ccccc2)cc1	none
COc1ccc(C(=O)Nc2ccc(N3CCN(Cc4ccccc4)CC3)cc2)cc1	none
CCN(CC)CCNC(=O)c1ccc(NC(=O)c2ccc(COc3ccccc3)cc2)cc1	M1 antag 53
Nc1ncnc2c1ncn2[C@@H]1O[C@H](COP(=O)(O)OP(=O)(O)OP(=O)(O)O)[C@@H](O)[C@H]1O	M1 ag 53, M1 ag parental 37
C[C@@]12C(=O)Nc3cc(F)ccc3C(=O)N1[C@H]1c3ccccc3OC[C@@H]1[C@@H]2c1ccccc1	M1 antag 75
CC(C)(C)c1ccc(C(=O)CCC(=O)OCC(=O)NCCc2ccc(S(N)(=O)=O)cc2)cc1	M1 ag parental 20.3, M1 antag 46.9
Cc1cccc(NC(=O)COC(=O)c2cccc3c2C(=O)c2ccccc2C3=O)c1C	M1 antag 29
O=C(NC1CCN(Cc2ccccc2)CC1)C1COc2ccccc2O1 (stereo unspecified)	M1 antag 83
